Results on 7 molecules are retold here after PubChem BioAssay (NCATS).

In experiment [1] the target is Lysosomal acid glucosylceramidase (Homo sapiens) (UniProt P04062). Nature of the experiment: Glucocerebrosidase-p2 (AID 348; in the data active = potency below about 10 µM; also: potency is read from the fitted curve at half-maximal effect). The note with it: purified GBA, blue fluorogenic substrate, 40 min. In short, it runs like this:
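Normal human glucocerebrosidase (0.2 nM) with blue fluorogenic substrate (80 uM final) in citrate/phosphate pH 5.9 with 10mM sodium taurocholate, 0.01% tween-20; 40 min RT, NaOH/glycine stop; fluorescence Ex 365/Em 440; AC50 from a titration from 0.6 nM upwards.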

Experiment [2] in a line: AP1 Signaling Pathway (AID 357).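 Also: ME-180 reporter cells stimulated with EGF at its EC50 level; % is scaled to controls: 0 for no effect and ±100 for the full control effect.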 The note with it: ME-180 AP-1-bla reporter, EGF-induced, beta-lactamase ratio, 5 h; at 7.69 µM (top of the series) unless noted. An outline of the steps: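 Beta-lactamase reporter under AP-1 response element, ME-180 background. Stimulus: EC50 EGF. Compound exposure 5 h, 37 °C. Detection: CCF4, 2.5 h RT, 460/530 nm. Values: AC50 from titration.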

A short description of experiment [3]: NFAT Signaling Pathway (AID 444).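 Also: carbachol stimulus at about its EC50 of 1 µM final; % is scaled to controls: 0 for no effect and ±100 for the full control effect.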 The settings on record: Jurkat NFAT-bla M1, carbachol, beta-lactamase ratio, 5 h; at 7.69 µM (top of the series) unless noted. In short, it runs like this:
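Jurkat cells carrying an NFAT-driven β-lactamase reporter and co-transfected muscarinic M1 receptor were treated with compound plus carbachol (1 uM final, an EC50 level) for 5 h at 37 °C. CCF4 loading followed for 1 h at RT; 460/530 nm ratio gave %activity.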

The nature of experiment [4]: Stat Signaling Pathway (AID 446).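 Also: ME-180 cervical cancer cells given 40 pM IL-6 alongside compound; SIE-controlled beta-lactamase reporter measured as 460/530 nm FRET emission ratio; % is scaled to controls: 0 for no effect and ±100 for the full control effect.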 The note with it: ME-180 (cervical carcinoma) SIE beta-lactamase reporter, IL-6 stimulated, 5 h; at 7.69 µM (top of the series) unless noted. An outline of the steps:
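FRET read-out (405 nm excitation, 460/530 nm emission) of a beta-lactamase reporter under a STAT-inducible element in ME-180 cervical carcinoma cells. Cells with compound receive 40 pM IL-6 for 5 h. Values are normalised to AC90 stimulation and AC90 JAK-inhibitor controls.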

Experiment [5] concerns the target Glucocorticoid receptor (Homo sapiens) (UniProt P04150). Nature of the experiment: GR-EFC Redistribution (AID 451; calls by dose curve; also: potency is read from the fitted curve at half-maximal effect). The note with it: CHO-K1 GR-EFC translocation, beta-gal luminescence, 2 h. An outline of the steps: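 CHO-K1 cells stably expressing nuclear-localized β-gal enzyme acceptor and GR fused C-terminally to the enzyme donor fragment; ligand-driven nuclear translocation restores β-gal by complementation. Compounds titrated up to 46 uM final, 2 h at 37 °C; luminescence read.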

The target in experiment [6] is Mitogen-activated protein kinase 10 (Mus musculus) (UniProt Q61831). Nature of the experiment: JNK3 AlphaScreen Assay (AID 530).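 Also: kinase came from lysate of stimulated human HepG2 cells; signal reports phosphorylation of biotinylated GST-cJun 1-79 at Ser73 with 10 µM ATP; % is scaled to controls: 0 for no effect and ±100 for the full control effect.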 The settings on record: JNK3 lysate, c-Jun phosphorylation; series mostly up to 57.1 µM. In short, it runs like this:
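Phosphorylation of biotinylated GST-cJun(1-79) at Ser73 is measured by AlphaScreen proximity luminescence. Enzyme is JNK3 in HepG2 lysates activated with interleukin-1beta and tumor necrosis factor alpha; ATP is 10 uM final.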
For orientation: Bead proximity is the source of the signal in Alpha formats.

The target in experiment [7] is 3',5'-cyclic-AMP phosphodiesterase 4B (Homo sapiens) (UniProt Q07343). Nature of the experiment: qHTS Assay for Inhibitors of PDE-IV (AID 607; active = well fitted activation curve with a large enough effect in the main read-out, with a control signal flat, not every such curve was filed as active; also: % of control where 0% means no effect). The note with it: HEK293 ACTOne CNG channel cells, membrane potential fluorescence; series mostly up to 22.9 µM. An outline of the steps: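 Cell-based read-out of cAMP via a modified cyclic nucleotide-gated channel and membrane potential dye (535/590 nm) in HEK293 cells expressing PDE4 endogenously. Compounds tested up to 22.9 uM final; 100 uM RO 20-1724 reference.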
(In general: qHTS replaces the single test concentration by a dilution series.)

Experiment [8] in a line: qHTS Assay for Lipid Storage Modulators (AID 1519; calls by dose curve). The note with it: Drosophila S3 cells, BODIPY lipid droplet/cell ratio, laser cytometry, cells loaded with oleic acid; for activity change, negative = inhibition: at 57.5 µM (top of the series). In short, it runs like this:
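Cells seeded at 5,000 per well were treated with compounds over a concentration series and loaded with oleic acid (400 uM, as added). Lipid droplet fluorescence (488 nm excitation, 500-530 nm channel) was read by laser-scanning cytometry and normalized to 20 uM Triacsin C.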

A short description of experiment [9]: Primary qHTS for small molecule stabilizers of the endoplasmic reticulum resident proteome: Secreted ER Calcium Modulated Protein (SERCaMP) assay (AID 1508630; active = well fitted curve in the direction sought with a large enough effect; an effect the other way counts as inactive or inconclusive; also: % is scaled to controls: 0 for no effect and ±100 for the full control effect). The note with it: SH-SY5Y GLuc-SERCaMP (Gaussia luciferase released on ER calcium loss) secretion, thapsigargin, luminescence; series mostly up to 38.4 µM. In short, it runs like this:
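The SH-SY5Y reporter protocol was run at 3 concentrations up to 38.3 uM (primary) or 11 concentrations (follow-up): 16 h compound, 100 nM thapsigargin for 4 h, then extracellular luciferase luminescence.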

For experiment [10], the target named is Cytochrome P450 1A2 (Homo sapiens) (UniProt P05177). Description: p450-cyp1a2 (AID 410; calls by dose curve; also: potency is read from the fitted curve at half-maximal effect). The settings on record: recombinant CYP1A2, luciferin-ME demethylation, luminescence; series mostly up to 57 µM. An outline of the steps:
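O-Demethylation of luciferin 6' methyl ether by human CYP1A2 is monitored as luciferase luminescence. Substrate sits at Km (100uM); enzyme is 20nM. Values are scaled to 57 uM furafylline as maximal inhibition.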

Experiment [11] concerns the target Cytochrome P450 3A4 (Homo sapiens) (UniProt P08684). Description: qHTS Assay for Activators of Cytochrome P450 3A4 (AID 885; active = well fitted curve in the direction sought with a large enough effect; an effect the other way counts as inactive or inconclusive; also: nearly all actives have a fitted effect of over 65% in size; also: potency is read from the fitted curve at half-maximal effect). The settings on record: recombinant CYP3A4, Luciferin-PPXE luminescence, 60 min; series mostly up to 57.1 µM. In short, it runs like this:
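Luminescent readout of luciferin formed from 25 uM Luciferin-PPXE (KM level) by 20 nM CYP3A4 in 200 mM KPO4, with 60 min NADPH-driven reaction at room temperature after 10 min compound exposure. Ketoconazole (57 uM) defined 100% inhibition.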

The target in experiment [12] is Cytochrome P450 2D6 (Homo sapiens) (UniProt P10635). Nature of the experiment: qHTS Assay for Inhibitors and Substrates of Cytochrome P450 2D6 (AID 891; active = well fitted curve in the direction sought with a large enough effect; an effect the other way counts as inactive or inconclusive; also: potency is read from the fitted curve at half-maximal effect; nearly all actives have a fitted effect of over 60% in size). The settings on record: recombinant CYP2D6, luciferin-ME EGE luminescence; series mostly up to 57.1 µM. In short, it runs like this: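 Luminescent read-out of luciferin formed by 5 nM human CYP2D6 demethylating 30 uM Luciferin-ME EGE (Km level) over 60 min at room temperature after NADPH regeneration addition. Data normalized to full inhibition by 1.43 uM quinidine.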

Experiment [13] addresses Glucocorticoid receptor (Homo sapiens) (UniProt P04150). Nature of the experiment: GR-GFP Redistribution (AID 450;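 active = compounds whose dose series gives a full or clear partial fitted curve of increased nuclear translocation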; also: potency is read from the fitted curve at half-maximal effect). The settings on record: U2OS GR-GFP nuclear translocation, laser cytometry, 2 h.
The target in experiment [14] is Cytochrome P450 3A4 (Homo sapiens) (UniProt P08684). Nature of the experiment: qHTS Assay for Inhibitors and Substrates of Cytochrome P450 3A4 (AID 884; active = well fitted curve in the direction sought with a large enough effect; an effect the other way counts as inactive or inconclusive; also: potency is read from the fitted curve at half-maximal effect; nearly all actives have a fitted effect of over 50% in size). The settings on record: recombinant CYP3A4, Luciferin-PPXE luminescence; series mostly up to 57.1 µM. An outline of the steps: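 Luminescent readout of luciferin produced by CYP3A4 (20 nM) dealkylation of Luciferin-PPXE, 25 uM (its KM). NADPH-driven reaction ran 60 min at RT after 10 min compound preincubation; data scaled to 57 uM ketoconazole as 100% inhibition.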

[15] abbreviates: measured here: cell count channel max response.
The mark [16] stands for this setting: measured here: lipid channel max response.

The structures appear in SMILES notation. Records with an inconclusive call do not appear. The source made the active and inactive calls. Unless noted, calls follow the shape of the dose curve; as a rule, active = well fitted curve in either direction with a large enough effect (not every such curve was filed as active); inconclusive = small, poorly fitted or top-dose-only effect, or another doubt; inactive = flat fitted curve, though single readings scatter. Where only a bound is given, the exact number is not on record here.

Cytochrome P450 3A4 (Homo sapiens), sequence (P08684 whole entry, looked up): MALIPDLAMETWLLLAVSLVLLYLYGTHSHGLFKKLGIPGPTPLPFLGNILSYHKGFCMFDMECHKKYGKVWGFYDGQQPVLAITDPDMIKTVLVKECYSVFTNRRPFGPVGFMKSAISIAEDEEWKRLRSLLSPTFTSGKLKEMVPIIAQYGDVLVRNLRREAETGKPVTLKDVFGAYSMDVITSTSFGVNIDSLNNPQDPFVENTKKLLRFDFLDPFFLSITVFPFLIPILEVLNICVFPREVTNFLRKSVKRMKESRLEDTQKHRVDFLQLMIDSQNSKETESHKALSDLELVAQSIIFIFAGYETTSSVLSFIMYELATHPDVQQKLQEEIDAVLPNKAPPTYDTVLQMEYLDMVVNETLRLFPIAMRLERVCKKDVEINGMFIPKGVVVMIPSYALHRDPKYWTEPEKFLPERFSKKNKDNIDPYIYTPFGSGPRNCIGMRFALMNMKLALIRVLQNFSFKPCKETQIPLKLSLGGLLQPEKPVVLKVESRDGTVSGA
3',5'-cyclic-AMP phosphodiesterase 4B (Homo sapiens), sequence (Q07343 whole entry, looked up): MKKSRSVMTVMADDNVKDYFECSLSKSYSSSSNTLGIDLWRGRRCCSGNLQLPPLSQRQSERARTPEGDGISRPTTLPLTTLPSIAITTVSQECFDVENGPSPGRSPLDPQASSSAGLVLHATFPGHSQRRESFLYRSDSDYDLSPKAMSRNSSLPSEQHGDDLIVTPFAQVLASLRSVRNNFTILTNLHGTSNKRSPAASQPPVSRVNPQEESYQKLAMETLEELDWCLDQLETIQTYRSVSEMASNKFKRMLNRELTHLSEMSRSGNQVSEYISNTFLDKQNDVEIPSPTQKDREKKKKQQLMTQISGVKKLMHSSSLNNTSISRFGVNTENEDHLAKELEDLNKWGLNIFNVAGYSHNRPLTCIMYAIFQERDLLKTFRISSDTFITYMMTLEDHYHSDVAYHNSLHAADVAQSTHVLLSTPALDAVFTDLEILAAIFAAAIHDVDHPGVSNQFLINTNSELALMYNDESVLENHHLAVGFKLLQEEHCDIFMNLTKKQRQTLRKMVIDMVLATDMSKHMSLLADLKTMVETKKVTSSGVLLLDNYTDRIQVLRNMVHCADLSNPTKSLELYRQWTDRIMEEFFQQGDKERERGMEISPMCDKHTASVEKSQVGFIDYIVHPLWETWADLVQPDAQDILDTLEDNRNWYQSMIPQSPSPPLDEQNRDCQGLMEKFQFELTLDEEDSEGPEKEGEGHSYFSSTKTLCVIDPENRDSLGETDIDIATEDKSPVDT
Glucocorticoid receptor (Homo sapiens), sequence (P04150 whole entry, looked up, the tested form may be a part): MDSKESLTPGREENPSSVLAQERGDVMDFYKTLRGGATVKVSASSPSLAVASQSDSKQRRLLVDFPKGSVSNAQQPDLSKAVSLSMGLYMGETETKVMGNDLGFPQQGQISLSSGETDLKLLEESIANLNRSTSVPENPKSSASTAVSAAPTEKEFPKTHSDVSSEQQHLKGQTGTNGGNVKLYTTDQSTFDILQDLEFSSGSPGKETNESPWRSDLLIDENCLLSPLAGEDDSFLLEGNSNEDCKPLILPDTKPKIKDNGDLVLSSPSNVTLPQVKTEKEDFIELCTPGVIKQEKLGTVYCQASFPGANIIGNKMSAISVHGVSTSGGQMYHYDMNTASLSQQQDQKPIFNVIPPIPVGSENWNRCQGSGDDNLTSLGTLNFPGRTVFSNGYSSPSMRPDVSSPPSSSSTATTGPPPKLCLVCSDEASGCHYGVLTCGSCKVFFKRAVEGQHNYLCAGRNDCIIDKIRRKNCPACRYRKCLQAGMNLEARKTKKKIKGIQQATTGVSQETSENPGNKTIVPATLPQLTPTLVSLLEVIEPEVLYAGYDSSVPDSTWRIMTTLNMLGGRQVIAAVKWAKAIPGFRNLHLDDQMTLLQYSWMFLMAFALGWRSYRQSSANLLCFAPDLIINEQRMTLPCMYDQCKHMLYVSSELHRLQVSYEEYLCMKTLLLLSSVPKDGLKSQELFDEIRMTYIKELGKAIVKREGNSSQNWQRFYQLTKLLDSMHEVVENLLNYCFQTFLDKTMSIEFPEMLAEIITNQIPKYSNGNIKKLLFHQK
Lysosomal acid glucosylceramidase (Homo sapiens), sequence (P04062 whole entry, looked up): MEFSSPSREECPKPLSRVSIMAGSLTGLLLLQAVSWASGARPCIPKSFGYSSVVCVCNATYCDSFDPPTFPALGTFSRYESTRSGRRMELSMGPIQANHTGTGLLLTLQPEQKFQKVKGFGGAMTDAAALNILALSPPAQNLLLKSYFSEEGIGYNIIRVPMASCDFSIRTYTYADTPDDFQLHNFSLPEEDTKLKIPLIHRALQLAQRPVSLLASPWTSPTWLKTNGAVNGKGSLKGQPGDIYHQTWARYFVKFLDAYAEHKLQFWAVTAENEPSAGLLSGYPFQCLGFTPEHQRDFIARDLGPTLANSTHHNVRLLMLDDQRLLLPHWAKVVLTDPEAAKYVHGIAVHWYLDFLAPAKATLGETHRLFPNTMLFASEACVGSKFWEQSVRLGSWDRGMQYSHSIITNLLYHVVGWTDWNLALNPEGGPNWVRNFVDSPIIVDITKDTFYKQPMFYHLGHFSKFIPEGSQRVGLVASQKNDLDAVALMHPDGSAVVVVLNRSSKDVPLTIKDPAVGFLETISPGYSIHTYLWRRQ
Cytochrome P450 1A2 (Homo sapiens), sequence (P05177 whole entry, looked up): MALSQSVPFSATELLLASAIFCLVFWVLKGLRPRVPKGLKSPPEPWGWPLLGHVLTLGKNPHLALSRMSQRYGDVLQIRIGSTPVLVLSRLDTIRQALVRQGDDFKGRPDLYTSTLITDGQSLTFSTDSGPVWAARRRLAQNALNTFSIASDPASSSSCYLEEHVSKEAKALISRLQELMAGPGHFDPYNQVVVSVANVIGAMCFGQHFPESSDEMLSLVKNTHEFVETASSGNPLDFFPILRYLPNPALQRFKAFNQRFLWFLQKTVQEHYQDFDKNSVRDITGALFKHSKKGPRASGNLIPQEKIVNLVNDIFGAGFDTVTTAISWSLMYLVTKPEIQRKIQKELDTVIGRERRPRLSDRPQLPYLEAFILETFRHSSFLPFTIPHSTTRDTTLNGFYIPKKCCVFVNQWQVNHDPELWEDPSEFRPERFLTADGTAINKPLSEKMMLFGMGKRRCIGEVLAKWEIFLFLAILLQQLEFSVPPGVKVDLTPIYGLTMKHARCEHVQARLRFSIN
Cytochrome P450 2D6 (Homo sapiens), sequence (P10635 whole entry, looked up): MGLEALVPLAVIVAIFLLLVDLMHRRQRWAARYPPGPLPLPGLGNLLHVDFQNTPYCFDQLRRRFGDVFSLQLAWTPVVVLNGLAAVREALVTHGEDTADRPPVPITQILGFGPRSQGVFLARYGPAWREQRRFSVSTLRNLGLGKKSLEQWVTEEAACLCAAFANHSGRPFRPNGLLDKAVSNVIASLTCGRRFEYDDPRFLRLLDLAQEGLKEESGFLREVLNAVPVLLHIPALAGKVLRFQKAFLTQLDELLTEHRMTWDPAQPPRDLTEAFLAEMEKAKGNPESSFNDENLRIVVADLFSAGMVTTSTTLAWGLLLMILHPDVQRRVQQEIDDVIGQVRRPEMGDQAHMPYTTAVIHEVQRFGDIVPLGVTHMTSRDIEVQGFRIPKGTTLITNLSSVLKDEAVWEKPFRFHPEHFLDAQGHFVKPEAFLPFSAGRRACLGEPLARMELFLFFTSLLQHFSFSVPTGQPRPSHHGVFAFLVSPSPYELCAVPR

In the case of `COCC(=O)N1CCC2(CCN(Cc3nccs3)CC2)CC1`, the results for the Potency in experiment [1] and in experiment [5] were > 11.4 µM (inactive) and > 46 µM (inactive), respectively. Moreover, the activity change, negative = inhibition in experiment [2] was 0.0953% (inactive); in experiment [3] it was -2.93% (inactive); in experiment [8], 2.2% (inactive). Besides, the activity, negative = inhibition in [4] was 10% (inactive). Also, the Potency entry in experiment [6] and in experiment [7] was “inactive” each time. The max response in experiment [8] (setting [15]) amounted to 9.94%; in experiment [8] (setting [16]), 16.3%. Also, in experiment [9], the outcome was inactive.

For `CC(C)NC(=O)N1CC[C@@]2(CCCN(C(=O)c3ccncc3)C2)C1`, the Potency in experiment [1] is > 11.4 µM (inactive); in [5], > 46 µM (inactive). The values for the activity change, negative = inhibition in [2], in experiment [3] and in experiment [8] were -20.1% (inactive), 16.9% (inactive) and 0.271% (inactive), respectively. Besides, the activity, negative = inhibition in experiment [4] was -4.77% (inactive). Moreover, the Potency result in experiment [6] and in [7] was “inactive” in each case. In addition, the max response in [8] (setting [15]) was -1.86%; in [8] (setting [16]), 0.996%. In experiment [9], the result was inactive.

Consider `COC(=O)N1CCC2(CC1)CCN(C(c1ccccc1)c1ccccc1)CC2`, for which the Potency was > 11.4 µM (inactive) in experiment [1], > 46 µM (inactive) in experiment [5], 12.6 µM (active) in experiment [11] and 7.94 µM (active) in experiment [12]. Also, the figures for the activity change, negative = inhibition in experiment [2] and in [8] were -7.14% (inactive) and 2.35% (inactive), respectively. In addition, the Potency result in [10], in experiment [6] and in [7] was “inactive” in each case. Also, the max response turned out to be 5.65% in experiment [8] (setting [15]) and 12.4% in experiment [8] (setting [16]). In addition, in [9], the result was inactive.

As for `COc1ccc(NC(=O)N2CC3(CCNCC3)C2)cc1`, the Potency was > 11.4 µM (inactive) in [1] and > 46 µM (inactive) in experiment [5]. For the same molecule, the values for the activity change, negative = inhibition in [2], in experiment [3] and in experiment [8] were 7.88% (inactive), 6.29% (inactive) and 5.62% (inactive), respectively. The activity, negative = inhibition in experiment [4] is -3.83% (inactive). Besides, the Potency entry in experiment [6] and in experiment [7] was “inactive” throughout. In addition, the max response in experiment [8] (setting [15]) was 12.7%; in experiment [8] (setting [16]) it was 23%. The outcome in experiment [9] was inactive.

Turning to `O=C(Nc1cccc(F)c1)N1CC[C@@]2(CCCN(C(=O)c3csnn3)C2)C1`, the Potency in [1] was > 11.4 µM (inactive); in experiment [5] it was > 46 µM (inactive). The activity change, negative = inhibition in [2] was -13.9% (inactive); in experiment [3], 20.4% (inactive); in experiment [8], 3.72% (inactive). In addition, the activity, negative = inhibition in experiment [4] was -1.73% (inactive). Also, the Potency entry in [6] and in experiment [7] was “inactive” in each case. Also, the results for the max response in [8] (setting [15]) and in experiment [8] (setting [16]) were 12.5% and 18.5%, respectively. Also, in experiment [9], the result was inactive.

Consider `COCCn1c(=O)c(-c2cn(C)c3ccccc23)nc2cnc(Oc3ccc(OC)cc3)nc21`, for which the Potency in experiment [1] is > 11.4 µM (inactive); in [10] it was 2.51 µM (active); in experiment [13], > 46 µM (inactive); in [5] it was > 46 µM (inactive); in experiment [14] it was 3.98 µM (active). Further, the activity change, negative = inhibition in experiment [2] is 14.1% (inactive); in [8] it was -11.5% (inactive). Further, the Potency entry in experiment [7] and in experiment [11] was “inactive” throughout. Further, the max response is 2.76% in experiment [8] (setting [15]) and -6.23% in experiment [8] (setting [16]). Moreover, the outcome in experiment [9] was inactive.

For the molecule `O=C(c1cnccn1)N1CCC[C@@]2(CCN(Cc3ccccc3)C2)C1`, the Potency in experiment [1] is > 11.4 µM (inactive); in [5] it was > 46 µM (inactive). Besides, the activity change, negative = inhibition in experiment [2] is 5.08% (inactive); in [3] it was 6.26% (inactive); in [8], 1.97% (inactive). Besides, in [4], the activity, negative = inhibition is 1.17% (inactive). For the same molecule, the Potency entry in experiment [6] and in [7] was “inactive” in each case. Further, the max response worked out at 8.78% in [8] (setting [15]) and 13.2% in experiment [8] (setting [16]). The result in [9] was inactive.
